Hits are enriched below; roughly 2.3% of the tested compounds scored in any of these assays.
GLD-1 RNA inh: GLD-1/TGE RNA complex disruptors, primary screen, biochemical, fluorescence polarization. inhibition, % at 5.96 µM. purified GLD-1 + fluorescein TGE RNA. Female germline-specific tumor suppressor gld-1 (Caenorhabditis elegans), Q17339. 320,000 compounds, 0.44% hits. AID 2280, 2010;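 active = percent inhibition above a per-plate cutoff, the plate mean of test compounds plus 3 SD, cut at about 30% in these data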
Target sequence (Q17339 whole entry, looked up): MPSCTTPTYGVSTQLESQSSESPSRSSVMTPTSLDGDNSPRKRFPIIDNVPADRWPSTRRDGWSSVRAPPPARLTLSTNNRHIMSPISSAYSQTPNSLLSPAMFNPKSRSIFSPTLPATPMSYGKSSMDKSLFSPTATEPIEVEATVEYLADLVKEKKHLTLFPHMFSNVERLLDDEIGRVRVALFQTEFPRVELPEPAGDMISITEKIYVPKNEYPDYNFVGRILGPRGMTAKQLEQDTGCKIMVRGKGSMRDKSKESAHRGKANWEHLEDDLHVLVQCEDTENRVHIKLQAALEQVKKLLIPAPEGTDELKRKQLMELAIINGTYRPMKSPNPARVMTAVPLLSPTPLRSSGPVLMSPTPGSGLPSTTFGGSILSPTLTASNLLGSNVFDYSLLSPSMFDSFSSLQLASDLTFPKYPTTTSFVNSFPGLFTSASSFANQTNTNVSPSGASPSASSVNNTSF
Bcl-xL primary: inhibitors of human Bcl-xL, primary screen, biochemical, fluorescence polarization, HTS. Bcl-2-like protein 1 (Homo sapiens), Q07817. GST-Bcl-xL / FITC-Bim BH3 peptide fluorescence polarization. inhibition, % at 10.9 µM. 320,000 compounds, 0.7% hits;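 active = inhibition above the mean of all tested compounds plus 3 SD, cutoff set per campaign, cut at about 30% in these data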;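 note: inhibitors lower millipolarization by displacing the labeled peptide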
Target sequence (Q07817 whole entry, looked up): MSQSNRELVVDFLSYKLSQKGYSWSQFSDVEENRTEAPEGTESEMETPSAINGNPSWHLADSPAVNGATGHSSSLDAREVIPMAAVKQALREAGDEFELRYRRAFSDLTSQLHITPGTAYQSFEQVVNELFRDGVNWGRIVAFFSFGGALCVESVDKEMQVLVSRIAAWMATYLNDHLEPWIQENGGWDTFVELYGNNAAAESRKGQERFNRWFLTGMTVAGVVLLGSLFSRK
Mcl1 Bid PPI: Mcl-1/Bid binding inhibitors, primary screen, biochemical, TR-FRET, 1536-well; TR-FRET Mcl-1/Bid-Dy647 peptide binding; inhibition, % at 21.7 µM; 220,000 compounds, 0.97% hits;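 active = compounds that cut the binding signal by more than half at the single screening dose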;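 note: His-tagged Mcl-1 with europium anti-His antibody binding Bid BH3 peptide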
MCL1 BIM primary: inhibitors of MCL1 binding to BIM-BH3, primary screen, biochemical, fluorescence polarization; Induced myeloid leukemia cell differentiation protein Mcl-1 (Homo sapiens), Q07820; GST-MCL1 / FITC-Bim-BH3 fluorescence polarization; inhibition, % at 10.9 µM; 320,000 compounds, 0.68% hits; AID 2057, 2009;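 active = inhibition above the mean inhibition of all tested compounds plus 3 SD, set per campaign, cut at about 40% in these data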;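 note: higher means more loss of mP so more displacement of Bim peptide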
Mcl1-Noxa inh: Mcl-1/Noxa binding inhibitors, primary screen, biochemical, TR-FRET, 1536-well; Induced myeloid leukemia cell differentiation protein Mcl-1 (Homo sapiens), Q07820; TR-FRET Mcl-1/Noxa peptide binding, 2 h; inhibition, % at 21.7 µM; 220,000 compounds, 1.5% hits; AID 1022, 2008;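 active = compounds that cut the protein-peptide binding signal by more than 50% relative to plate controls in a single-dose test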;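 note: His-tagged Mcl-1 with rhodamine Noxa BH3 peptide and terbium anti-His antibody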
Mcl-1 Bim block: inhibitors of Bim peptide binding to Mcl-1, primary screen, biochemical, bead-based flow cytometry, multiplex; Induced myeloid leukemia cell differentiation protein Mcl-1 (Homo sapiens), Q07820; 190,000 compounds, 0.1% hits; Bim peptide-Mcl-1 binding; inhibition, % at 10 µM; in the data active = inhibition above about 40%
Each line names hits and unclear results; the compound was inactive in the other large screens.

COc1ccc(C(=O)C2C(c3ccc(-c4ccccc4[N+](=O)[O-])o3)NC(=O)NC2(O)C(F)(F)F)cc1 (stereo not drawn)	Mcl1-Noxa inh 57
CC1(c2ccccc2)NC(=O)N(CC(=O)Nc2ccc3c(c2)CCC3)C1=O (stereo not drawn)	none (no result: Bcl-xL primary, Mcl1 Bid PPI, MCL1 BIM primary, Mcl1-Noxa inh, Mcl-1 Bim block)
COCCN(C(=O)CSc1nnc(-c2ccccc2OC)o1)c1c(N)n(CC(C)C)c(=O)[nH]c1=O	none (no result: Mcl1 Bid PPI, Mcl1-Noxa inh, Mcl-1 Bim block)
COc1cc(/C=C(\C#N)c2nc3ccc(C)cc3[nH]2)cc([N+](=O)[O-])c1O	Mcl1-Noxa inh 80.6 (no result: GLD-1 RNA inh, Bcl-xL primary, MCL1 BIM primary)
O=C(CS(=O)(=O)Cc1ccccc1)NCc1ccccc1Cl	none (no result: Mcl1 Bid PPI, Mcl1-Noxa inh, Mcl-1 Bim block)
CCOC(=O)c1c(NC(=O)c2ccccc2)sc2c(O)c(CN(CC)CC)ccc12	Mcl1-Noxa inh 59
CN1CCc2c(sc3nc(SCC(=O)N4CCOCC4)n(-c4ccc(Cl)cc4)c(=O)c23)C1	none (no result: Mcl1 Bid PPI, Mcl1-Noxa inh, Mcl-1 Bim block)
COc1cc(CNc2ccc(N3CCCC3)cc2)cc(Cl)c1OC	Mcl1-Noxa inh 72
Cc1ccc(NC(=O)CN2C(=O)S/C(=C/c3ccc(O)c([N+](=O)[O-])c3)C2=O)cc1C	Mcl1-Noxa inh 73 (no result: GLD-1 RNA inh, Bcl-xL primary, MCL1 BIM primary)
COc1ccc(N=CC2=C(Nc3ccc(OC)cc3)c3c(C)nn(-c4ccccn4)c3CC2)cc1	GLD-1 RNA inh active, Bcl-xL primary active, MCL1 BIM primary active (no result: Mcl1 Bid PPI, Mcl1-Noxa inh, Mcl-1 Bim block)
O=C(O)CSCC(=O)Nc1ccc(-c2nc3ccccc3s2)cc1	Mcl1-Noxa inh 56 (no result: Mcl-1 Bim block)
CC(C)Oc1ccc(S(=O)(=O)N2CCOCC2)cc1NC(=O)c1cc([N+](=O)[O-])ccc1N1CCOCC1	none (no result: Mcl1 Bid PPI, Mcl1-Noxa inh, Mcl-1 Bim block)
CN(CCO)c1nc(N)c(C#N)c(CC#N)c1C#N	none (no result: Mcl-1 Bim block)
COc1cc(NC(=O)CSc2nccc(C)n2)c(C)cc1[N+](=O)[O-]	Mcl1-Noxa inh 56.6
CC(C)(C)NC(=O)C(=O)NNC(=O)c1cccc(F)c1	none
CC(OC(=O)CC1Sc2ccccc2NC1=O)C(=O)NC1CCCC1 (stereo not drawn)	none (no result: Mcl1 Bid PPI, Mcl1-Noxa inh, Mcl-1 Bim block)
Nc1c(C(=O)Nc2nc3ccccc3s2)sc2nc(-c3cccs3)ccc12	Mcl1 Bid PPI 92, Mcl1-Noxa inh 97
Cc1ccc2[nH]c(=O)c(C(c3nnnn3CC3CCCO3)N3CCCc4ccccc43)cc2c1 (stereo not drawn)	Bcl-xL primary 41.8
CCN(CC(=O)NCc1ccc(F)cc1)C(=O)c1cccnc1SC	none (no result: Mcl1 Bid PPI, Mcl1-Noxa inh, Mcl-1 Bim block)
C=CCn1c(SCC(=O)Nc2sc3c(c2C#N)CCC3)nnc1C1COc2ccccc2O1 (stereo not drawn)	Mcl1 Bid PPI 55
CCN(c1ccc(NC(=O)CCNC(=O)c2ccco2)cc1)C(C)C	Mcl1-Noxa inh 75
COc1cc(OC)cc(C(=O)NC2CC(C)(C)NC(C)(C)C2)c1	none (no result: Mcl1 Bid PPI, Mcl1-Noxa inh, Mcl-1 Bim block)
COc1ccc(N2CCC(CNC(=O)Nc3ccccc3)C2)cc1 (stereo not drawn)	Mcl1-Noxa inh 82.2
CN(C(=O)C1CCC(=O)N(CCCN2CCCC2=O)C1)C(C1CC1)C1CC1 (stereo not drawn)	none (no result: Mcl1 Bid PPI, Mcl1-Noxa inh, Mcl-1 Bim block)
Cn1cc(CN2CCC(N3CCNC(=O)CC3)CC2)c(-c2ccccc2F)n1	none
CSC(=NCc1cccnc1)NS(=O)(=O)c1cccs1	Mcl1 Bid PPI 71
CCCCNC(=O)C(C#N)c1nc2ccccc2nc1N1CCCC1 (stereo not drawn)	none (no result: GLD-1 RNA inh, Bcl-xL primary, MCL1 BIM primary)
CC(=O)c1ccc(NC(=O)C(C)OC(=O)/C=C/c2ccco2)cc1 (stereo not drawn)	none (no result: Bcl-xL primary, Mcl1 Bid PPI, MCL1 BIM primary, Mcl1-Noxa inh, Mcl-1 Bim block)
CCn1c(SCC(=O)Nc2ccc(N3CCOCC3)cc2)nnc1-c1ccco1	none (no result: Mcl1 Bid PPI, Mcl1-Noxa inh, Mcl-1 Bim block)
CCCCN1C(=O)C2Cc3c([nH]c4ccccc34)CN2C1=S (stereo not drawn)	GLD-1 RNA inh 45
O=C(COC(=O)CCSc1ccccc1Cl)NCc1ccco1	none
CC1=CC(c2ccccc2)n2nc(NC(=O)CCC(=O)O)nc2N1 (stereo not drawn)	none (no result: Mcl-1 Bim block)
Cn1c2ccccc2c2cc(C(=O)NNC(=O)CCl)sc21	Mcl1-Noxa inh 59.7
CCOc1ccc(CNc2ccc(N3CCCC3)cc2)cc1	Mcl1-Noxa inh 66
CCC(CCC(=O)Nc1nncs1)C(=O)O (stereo not drawn)	none (no result: GLD-1 RNA inh, Bcl-xL primary, MCL1 BIM primary)
CCCn1c(O)c(N=NC(=O)CNC(=O)/C=C/c2ccc(OC)cc2)c2ccccc21	none (no result: Mcl1 Bid PPI, Mcl1-Noxa inh, Mcl-1 Bim block)
CC1(c2ccccc2)CC(C)(C)N2C(=O)C3(C(C#N)=C(N)Oc4cc(O)ccc43)c3cccc1c32 (stereo not drawn)	Mcl1 Bid PPI 60.9
COc1ccc(-n2c(O)c(/C=N/Nc3nc(C)cc(C)n3)c3ccccc3c2=O)cc1OC	none
CSc1ccccc1NC(=O)c1noc2c1CCC2	Mcl1-Noxa inh 66
CCOC(=O)C1C(c2ccc(O)c(OC)c2)NC(=O)NC1(O)C(F)(F)F (stereo not drawn)	none (no result: Mcl1 Bid PPI, Mcl1-Noxa inh, Mcl-1 Bim block)
COCC(=O)Nc1ccc([N+](=O)[O-])cc1OC	none
NC(=O)c1ccsc1NC(=O)COC(=O)/C=C/c1ccc([N+](=O)[O-])cc1	Mcl1-Noxa inh 79.5 (no result: Mcl-1 Bim block)
COc1ccc(-c2cc(C(=O)O)c3c(C)nn(-c4ccccn4)c3n2)cc1	none
COc1ccc(NC(=O)COc2ccccc2C)cc1S(=O)(=O)N1CCCCC1	none (no result: Mcl1 Bid PPI, Mcl1-Noxa inh, Mcl-1 Bim block)
Cc1cc(OCC(=O)OCC(=O)Nc2ccc(Cl)cn2)ccc1Cl	none (no result: Mcl1 Bid PPI, Mcl1-Noxa inh, Mcl-1 Bim block)
CCCCCN1CC(=O)N2Cc3[nH]c4ccccc4c3C[C@H]2C1=O	none (no result: Mcl1 Bid PPI, Mcl1-Noxa inh, Mcl-1 Bim block)
CN(C)c1ccc(NC(=O)C(=O)C2C(=O)Nc3ccccc32)cc1 (stereo not drawn)	none (no result: Mcl-1 Bim block)
CC(O)c1nc2ccccc2n1CCCCOc1ccccc1 (stereo not drawn)	none
CCCCCCCCOc1ccc(C(=O)O)cc1	none (no result: Mcl1 Bid PPI, Mcl1-Noxa inh, Mcl-1 Bim block)
O=C1NC(=S)S/C1=C\c1ccc(SCc2ccco2)o1	Bcl-xL primary 65.6, Mcl1 Bid PPI 62.0, MCL1 BIM primary 75.5, Mcl1-Noxa inh 98.3
O=C(Cn1nnc(-c2ccc(F)cc2)n1)Nc1cccc(S(=O)(=O)N2CCCC2)c1	none (no result: Mcl1 Bid PPI, Mcl1-Noxa inh, Mcl-1 Bim block)
O=C(Nc1ccccc1Cl)NC1(C(=O)NCC2CCCO2)CCCCC1 (stereo not drawn)	none (no result: Mcl1 Bid PPI, Mcl1-Noxa inh, Mcl-1 Bim block)
O=[N+]([O-])c1cccnc1Sc1ccc(F)cc1	none (no result: Mcl1 Bid PPI, Mcl1-Noxa inh, Mcl-1 Bim block)
OCC1(Cc2ccccc2F)CCCN(Cc2c(F)ccc(F)c2F)C1 (stereo not drawn)	none (no result: Mcl1 Bid PPI, Mcl1-Noxa inh, Mcl-1 Bim block)
Cn1cc(/C=C/c2cc[n+](C)cc2)c2cc(Cl)ccc21	GLD-1 RNA inh 52 (no result: Mcl1 Bid PPI, Mcl1-Noxa inh, Mcl-1 Bim block)
COc1ccc(/C=C2/SC(=S)N(c3ccc(S(=O)(=O)Nc4nccs4)cc3)C2=O)cc1	Mcl1-Noxa inh 101 (no result: Mcl-1 Bim block)

High-throughput results as filed in PubChem BioAssay.
